Molecules are shown by their SMILES. Hit rate of the full screen: of about 39,000 compounds, about 1,500 (3.8%) were called active. This is one part of a sample in which actives are shown more often than they occur.

This test deals with HSkMC (human skeletal muscle cells). Put plainly: cytotoxicity call (relative viability < 0.9). The conditions noted are these: 10 µM.
`CN1CCC2(C)c3cc(O)ccc3N(C)C12.O=C(O)C=CC(=O)O` (stereo not drawn): the cytotoxicity call was “inactive”.

As to `CO[C@H]1[C@H](O)[C@@H](O[C@H]2[C@@H](C)O[C@@H](O[C@H]3[C@H](C)O[C@H](O[C@H]4CC[C@@]5(C)[C@@H](CC[C@@]6(O)[C@@H]5C[C@@H](O)[C@]5(C)[C@]6(O)CC[C@@]5(O)[C@@H](C)O)C4)C[C@@H]3OC)C[C@H]2OC)O[C@@H](C)[C@H]1O`, the cytotoxicity call was “inactive”.

As for `O=C1C=CC(=O)c2c(O)cccc21`, the cytotoxicity call was “inactive”.

As for `CC1CC(C)C(=O)C(C(O)CC2CC(=O)NC(=O)C2)C1` (stereo not drawn), the cytotoxicity call is “inactive”.

For the compound `CC(C)(C)NCC(O)c1ccccc1Cl.Cl` (stereo not drawn), the cytotoxicity call was “inactive”.

Consider `Cc1nc2c(=O)n(C)c(=O)nc-2n(C)n1`, for which the cytotoxicity call was “active”.

Take `COCCCNC(=O)[C@@]1(Cc2ccccc2CN=[N+]=[N-])N=C(c2ccc(OCCCO)cc2)O[C@H]1c1ccccc1CN=[N+]=[N-]`: the cytotoxicity call is “inactive”.

With `O=C1CCN(C(=O)C2CCC2)CC1`, the cytotoxicity call was “inactive”.

For `CCNS(=O)(=O)C(F)(F)C(F)(F)C(F)(F)C(F)(F)C(F)(F)C(F)(F)C(F)(F)C(F)(F)F`, the cytotoxicity call was “inactive”.

Regarding `COc1ccc2c(c1)C[C@H](N)C2`, the cytotoxicity call was “inactive”.

For `Cc1ccc(N2CCO[C@@H]3CNCC[C@H]3C2)nn1`, the cytotoxicity call was “inactive”.

On to `CNC(=O)Oc1ccc2c(c1)C1(C)CCN(C)C1N2C.O=C(O)c1ccccc1O` (stereo not drawn), for which the cytotoxicity call was “inactive”.

For the compound `C[C@@H]1CN([C@H](C)CO)C(=O)CCCn2nncc2CO[C@@H]1CN(C)C(=O)Oc1cccc2ccccc12`, the cytotoxicity call was “inactive”.

As to `COC(=O)[C@]1(Cc2ccccc2CN=[N+]=[N-])N=C(c2ccc(OCCCO)cc2)O[C@@H]1c1ccccc1N=[N+]=[N-]`, the cytotoxicity call is “inactive”.

As for `Cc1cc(O)c2c(=O)c3c(O)cc(O)c4c5c(O)cc(O)c6c(=O)c7c(O)cc(C)c8c1c2c(c34)c(c78)c65`, the cytotoxicity call is “active”.

For the compound `CCCCCC1C(=O)OC(C)C(NC(=O)c2cccc(NC=O)c2O)C(=O)OC(C)C1OC(=O)CC(C)C` (stereo not drawn) [ANTIMYCIN A (A1 shown) ], the cytotoxicity call was “inactive”.

On to `C=C(C)[C@@H]1CCC(C)=C[C@H]1c1c(O)cc(CCCCC)cc1O`, for which the cytotoxicity call was “active”.

As to `CNC(=O)Oc1ccc2c(c1)C1(C)CCN(C)C1N2C.O=S(=O)(O)O` (stereo not drawn), the cytotoxicity call is “inactive”.

As for `COc1ccccc1C1(N)CC1`, the cytotoxicity call was “inactive”.

With `CN1CCc2cc3c(cc2[C@@H]1O)OCO3`, the cytotoxicity call was “inactive”.

Consider `C=C(C)[C@H]1O[C@H]2CC[C@@]3(C)[C@@](O)(CC[C@H]4[C@@H]5OC(C)(C)[C@H]6C[C@@H]7C(=C)Cc8c(Cl)cc9[nH]c(c5c9c8[C@@]76O)[C@@]43C)[C@]23O[C@@H]3[C@H]1O`, for which the cytotoxicity call is “inactive”.

For `C[C@@H]1CN([C@@H](C)CO)C(=O)c2c(c3ccccc3n2C)-c2ccccc2CO[C@@H]1CN(C)C(=O)Oc1ccccc1`, the cytotoxicity call was “inactive”.

Regarding `CC(=O)OC1CC(OC2C(O)CC(OC3C(O)CC(OC4CCC5(C)C(CCC6C5CC(O)C5(C)C(C7=CC(=O)OC7)CCC65O)C4)OC3C)OC2C)OC(C)C1OC1OC(CO)C(O)C(O)C1O` (stereo not drawn), the cytotoxicity call is “active”.

Consider `NC[C@@H](CC(=O)O)c1ccccc1`, for which the cytotoxicity call was “inactive”.

Take `CC12CCC(O)CC1CCC1C2CC(O)C2(C)C(C3=CC(=O)OC3)CCC12O` (stereo not drawn): the cytotoxicity call was “active”.

Turning to `CC1=CC(=O)c2c(O)cccc2C1=O`, the cytotoxicity call was “active”.

As for `N[C@]1(C(=O)O)CC[C@@H](C(=O)O)C1`, the cytotoxicity call is “inactive”.

As for `C=C(C)[C@@H]1[C@H]2OC(=O)[C@H]1[C@]1(O)C[C@H]3O[C@]34C(=O)O[C@H]2[C@]14C`, the cytotoxicity call was “inactive”.

(Values after the antibiotic and cytotoxicity screens of Wong et al. (2023).)
